RBX1-CUL1 inh: inhibitors of human ROC1-CUL1 ubiquitin ligase activity. actives 0.6% (n = 140,000). AID 1347404, 2020. in vitro K48 di-Ub FRET, acceptor:donor ratio, 45 min. inhibition, % at 10 µM. E3 ubiquitin-protein ligase RBX1 (Homo sapiens) + Cullin-1 (Homo sapiens), P62877+Q13616; in the data active means inhibition above about 25%
Target sequence (P62877 whole entry, looked up): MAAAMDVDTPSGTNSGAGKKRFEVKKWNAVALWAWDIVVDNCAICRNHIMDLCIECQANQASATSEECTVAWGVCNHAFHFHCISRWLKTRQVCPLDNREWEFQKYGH
Target sequence (Q13616 whole entry, looked up): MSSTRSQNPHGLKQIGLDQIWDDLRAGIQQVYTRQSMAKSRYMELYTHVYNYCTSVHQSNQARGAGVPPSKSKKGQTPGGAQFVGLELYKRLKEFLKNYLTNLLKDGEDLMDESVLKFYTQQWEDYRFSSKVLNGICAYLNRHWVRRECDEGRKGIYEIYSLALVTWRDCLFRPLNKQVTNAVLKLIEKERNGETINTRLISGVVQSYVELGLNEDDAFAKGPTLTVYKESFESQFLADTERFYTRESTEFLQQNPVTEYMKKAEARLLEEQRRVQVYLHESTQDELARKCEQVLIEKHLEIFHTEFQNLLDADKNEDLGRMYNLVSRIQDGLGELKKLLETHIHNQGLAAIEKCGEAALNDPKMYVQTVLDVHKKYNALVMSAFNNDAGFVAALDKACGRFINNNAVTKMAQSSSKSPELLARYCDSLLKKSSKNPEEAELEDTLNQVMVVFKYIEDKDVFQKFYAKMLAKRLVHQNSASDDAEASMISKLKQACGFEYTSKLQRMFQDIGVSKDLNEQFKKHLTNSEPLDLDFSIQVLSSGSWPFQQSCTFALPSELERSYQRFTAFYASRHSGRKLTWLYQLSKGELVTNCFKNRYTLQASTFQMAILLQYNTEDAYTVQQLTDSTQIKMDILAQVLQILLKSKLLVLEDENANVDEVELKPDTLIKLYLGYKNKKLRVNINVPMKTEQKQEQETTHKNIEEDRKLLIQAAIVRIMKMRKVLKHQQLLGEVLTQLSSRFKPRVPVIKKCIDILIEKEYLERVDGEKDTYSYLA
An asterisk follows results filed as active. This is one part of a sample in which hits are shown more often than they occur.

SMILES	RBX1-CUL1 inh
CN=C1CC=C(Br)C=C(C(=O)/C=C/c2ccc(Br)cc2)C1=O	35.6*
O=C1NC(=S)N(c2cccc(Br)c2)C(=O)/C1=C/c1ccc(O)cc1	5.9
O=C1C(=O)c2ccccc2/C1=C\c1cccs1	6.1
CCOc1cc(/C=C2/C(=O)N(c3cccc(C(=O)O)c3)N=C2C)ccc1OCC(=O)Nc1ccccc1	35.8*
CC(=O)N=C1CC(=NS(=O)(=O)c2ccc(C)cc2)CC(=NC(C)=O)C1=O	-1.0
CCC(C)(C)NC(=O)C1CCN(C(=O)c2ccc(Cl)cc2)CC1	-3.3
OCC1(CCCc2ccccc2)CCN(Cc2cn[nH]c2-c2cccc(F)c2)CC1	-6.7
O=C(/C=C/c1ccc2c(c1)OCO2)Sc1ccc(Cl)cc1	0.0
CC(=O)N=C1C(=O)c2ccccc2C(=O)C1N1CCN(C(=O)c2ccco2)CC1 (stereo not given)	-15.3
CNC(=O)CSc1nc(-c2ccccc2)cs1	-5.2
CN=C1S/C(=C\c2ccc(-c3ccc(Cl)cc3C(=O)O)o2)C(=O)N1C	2.6
CC(=O)c1ccccc1Sc1ccc(Cl)cc1	8.1
COc1ccc(C(=O)Nc2ccc(N3CCN(C(=O)C(C)(C)C)CC3)cc2)c(OC)c1	0.3
COc1c(Cl)cc2c(c1Cl)NC(=O)C(Cl)(Cl)C2=O	45.5*
COc1cc(NCCCCCN)c2ncccc2c1	26.1*
O=C1Nc2ccccc2/C1=C/c1ccc(-c2cccc(C(=O)O)c2)o1	16.2
CC(=O)c1c(O)ccc2c1[C@@H]1OC(=O)C[C@@H]1O2	98.2*
CC1=NN(c2ccccc2)C(=O)C1C(c1ccccc1C(=O)O)C1C(=O)N(c2ccccc2)N=C1C (stereo not given)	-3.3
COc1cc(/C=C2/C(=O)NN(c3ccccc3)C2=O)cc(OC)c1O	9.6
Cc1cc(CSCC(=O)N/N=C/c2ccccc2[N+](=O)[O-])cc(C)c1O	1.9
Cc1ccc(/C=C/C(=O)Nc2ccccc2C(N)=O)o1	0.4
CCC(=O)Nc1cc(S(=O)(=O)NC2CC2)ccc1OC	0.4
CC(C)(C)c1cc(/C=C2\N=C(SCc3ccccc3Cl)SC2=O)cc(C(C)(C)C)c1O	4.8
COc1cc(/C=C2\SC(=O)N(Cc3ccc(F)cc3)C2=O)ccc1OCc1ccccc1	8.6
O=C1NC(=S)S/C1=C/c1ccccn1	-3.8
SMILES	RBX1-CUL1 inh
Cc1c(CC(=O)N(C)CCO)c2c(n1C1CCCCC1)CC(C)(C)CC2=O	-1.0
Cc1ncc2c(c1-c1noc(-c3ccc(N)nc3)n1)CCN(CC1CCCC1)C2	1.8
CC1=NN(c2ccc(S(N)(=O)=O)cc2)C(=O)/C1=C\c1ccc(N(C)C)cc1	6.7
O=C1NC(=S)S/C1=C/C=C/c1ccccc1Cl	9.3
COc1ccc(CC(=O)NC(C)c2cnc(-c3ccncc3)nc2C)cc1 (stereo not given)	-0.1
CCc1ccc(-c2nc3cc(NC(=O)/C=C\c4ccco4)ccc3o2)cc1	5.7
CCOc1cc(CNc2ccc(O)cc2)cc(Br)c1OCc1cccs1	74.6*
CCN(CC)CCN=CC1C(=O)N(c2c(Cl)cccc2Cl)c2ccccc21 (stereo not given)	3.6
C=CCn1c(CNc2cccc3ccccc23)nnc1SC(C)C(=O)N/N=C/c1ccc(OC)cc1OC (stereo not given)	41.9*
Cc1ccccc1N1C(=O)/C(=C/c2cc(Cl)cc(Cl)c2O)C(=O)NC1=S	7.1
CC1=NN(c2ccccc2)C(=O)/C1=C/c1ccc(OCCCOc2ccccc2)cc1	-9.9
COc1cc(/C=C2/C(=O)NN(c3ccc(C)c(Cl)c3)C2=O)cc(Cl)c1O	18.5
CCOc1cccc(CNc2ccc(O)cc2)c1OCc1ccc(Cl)cc1Cl	53.4*
CNc1ncnc(Sc2c(Br)c(=O)n(C)c(=O)n2C)c1N	80.5*
O=C(O)COc1ccccc1/C=C1\C(=O)Nc2ccc(Br)cc21	5.2
COCc1nnc(SCC(=O)NCCc2ccccc2)n1-c1cccc2ccccc12	9.7
N#CC(CC1=Nc2ccccc2C1=O)C(N)=NC1CCCCC1 (stereo not given)	71.0*
O=C(O)CCC(=O)Nc1sc2c(c1C(=O)Nc1ccc(Cl)cc1)CCCCC2	-10.0
CCN=C1CC=C(Br)C=C(C(=O)/C=C/c2ccc(OC)cc2)C1=O	16.4
C=CC[C@@H](O)[C@@H](CC(C)C)NC(=O)OC(C)(C)C	-1.3
O=C1NN(c2ccc(I)cc2)C(=O)/C1=C\c1ccc(N2CCOCC2)cc1	-2.8
O=C(Nc1ccc(C(=O)N2CCOCC2)cc1)c1ccco1	0.8
Cc1c(Cl)cccc1N1C(=O)/C(=C/c2cn(CC(=O)O)c3ccccc23)C(=O)NC1=S	80.7*
O=C1NN(c2ccccc2)C(=O)/C1=C/c1cccc(OCCCOc2ccc(Cl)cc2)c1	4.9
CCOc1cc(C(=O)Nc2ccccc2Oc2ccccc2)cc(OCC)c1OCC	-2.7
SMILES	RBX1-CUL1 inh
N#CC1C(=N)Oc2c(ccc3cccnc23)C1c1cccc(Br)c1 (stereo not given)	0.1
CCn1c(SCC(=O)Nc2cccc(F)c2C)nnc1-c1ccc(Cl)cc1	8.6
O=C1NN(c2ccc(Cl)cc2)C(=O)/C1=C/c1cc(Br)cc([N+](=O)[O-])c1O	85.1*
COc1ccc(/C=C(\C)c2ccc(OC)cc2)cc1	-5.6
COCc1ccc(C(=O)Nc2ccc(-c3nc(CNC(=O)CC4=CCCCC4)c(C)o3)cc2)o1	2.8
Cc1cc(C)cc(N2C(=O)/C(=C/c3cn(CC(=O)N4CCC(C)CC4)c4ccccc34)C(=O)NC2=S)c1	-5.7
CNC(=O)c1ccc(N2CCOCC2)cc1	3.9
O=C(O)c1ccc(Cl)c(-c2ccc(/C=N/Nc3ccccc3)o2)c1	1.9
CCOc1ccc(S(=O)(=O)N2CCC(Cc3ccccc3)CC2)cc1	58.7*
O=C1NN(c2ccc(Br)cc2)C(=O)/C1=C\c1ccccc1OCc1ccccc1	22.7
Fc1ccc(-c2sc(Nc3ccc(Br)cc3)nc2C(F)(F)F)cc1	12.7
O=C(CCn1c(=O)oc2ccc(Cl)cc21)N1CCN(c2ccc(F)cc2)CC1	3.3
CC(=O)c1nn(-c2cccc(Cl)c2)cc1C(=O)c1ccc(C)cc1	-4.5
CCCCOc1cccc(NC(=O)c2ccco2)c1	-4.5
CCOC(=O)C1=Nc2ccccc2C1=Cc1nc(-c2ccccc2)oc1O	2.0
Cc1nc(N2C(=O)C(=O)C(C(=O)c3ccccc3)C2c2ccc(Br)cc2)sc1C (stereo not given)	-0.4
N=C1/C(=C/c2ccc(-c3ccccc3)o2)C(=O)N=C2SC(c3ccccc3Cl)=NN12	3.5
COc1ccc(N=C2SC(=Nc3ccccc3)C(=Nc3ccccc3)N2c2ccc(OC)cc2)cc1	3.2
COc1ccccc1/C=C1/C(=O)NN(c2ccc(Br)cc2)C1=O	2.8
COc1ccc(-c2[nH]nc3c2C(c2ccoc2)C(C#N)C(=N)O3)cc1 (stereo not given)	-6.5
Cn1c(CN2CCCCC2)nc2ccccc21	4.1

Screening results: PubChem, Pan Lab, Icahn School of Medicine at Mount Sinai
